# Source: PubChem BioAssay
# D2 PAM-1: HTS Assay for Positive Allosteric Modulators of the Human D2 Dopamine Receptor: Primary Screen for Potentiators; 0.34% of 340,000 active; potentiation, % at 10 µM; HEK293 T-REx D2, calcium flux, EC20 dopamine potentiation;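 active means potentiation over 3 SD above the plate norm, cut at about 30% in these data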; further: 0% is about no effect
# Target sequence (P14416 whole entry, looked up): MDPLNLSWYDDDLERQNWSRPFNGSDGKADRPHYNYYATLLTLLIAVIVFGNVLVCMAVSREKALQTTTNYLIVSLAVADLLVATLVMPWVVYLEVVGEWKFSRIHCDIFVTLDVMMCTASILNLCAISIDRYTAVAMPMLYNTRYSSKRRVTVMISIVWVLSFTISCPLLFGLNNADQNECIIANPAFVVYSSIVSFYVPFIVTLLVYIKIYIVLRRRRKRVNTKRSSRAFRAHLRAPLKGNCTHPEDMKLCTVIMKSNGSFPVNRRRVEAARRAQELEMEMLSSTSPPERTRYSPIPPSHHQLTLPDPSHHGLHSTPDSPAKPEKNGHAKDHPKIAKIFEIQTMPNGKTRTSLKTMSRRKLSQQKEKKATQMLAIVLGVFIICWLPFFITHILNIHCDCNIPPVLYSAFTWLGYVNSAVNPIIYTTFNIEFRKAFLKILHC
#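 Tetracycline-induced HEK293 T-REx cells force-coupled to calcium signalling expressed D2; compounds were pin-added after a 10 s baseline, read kinetically 180 s, then an EC20 dopamine challenge followed with a further 180 s calcium read.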
# D2 antagonist: HTS Assay for Allosteric Antagonists of the Human D2 Dopamine Receptor: Primary Screen for Antagonists; D(2) dopamine receptor (Homo sapiens), P14416; HEK293 TREx D2 cells, calcium flux, dopamine EC80; inhibition, % at 10 µM; 2% of 340,000 active; AID 485344, 2010; in the data active means inhibition above about 30%; inactive means below that, where a call was filed; further: 0% is about no effect
#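 Read-out: kinetic calcium fluorescence (1 cycle/s) in inducible HEK293 T-REx D2 cells after an EC80 dopamine addition that followed 180 s compound preincubation. Loss of the dopamine response indicates antagonism.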
# D2 PAM-2: Beta-Arrestin HTS for Positive Allosteric Modulators of the Human D2 Dopamine Receptor: Potentiators | D(2) dopamine receptor (Homo sapiens), P14416 | DiscoveRx D2 beta-arrestin cells, luminescence, 90 min; 100% = 57 uM dopamine signal | potentiation, % (test concentration not listed) | 0.23% of 360,000 active; in the data active means potentiation above about 50%; inconclusive means mostly about 30% to 49%
#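 PathHunter beta-arrestin assay in DiscoveRx D2 cells. Compounds were added with an EC20 of dopamine (50 nM final) for 90 min at 37 deg C. Luminescence was read 1 h after detection reagent, with 57 uM dopamine as the EC100 control.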
# D2 ag-1: Beta-Arrestin HTS for Positive Allosteric Modulators of the Human D2 Dopamine Receptor: Agonists | D(2) dopamine receptor (Homo sapiens), P14416 | DiscoveRx PathHunter D2 beta-arrestin, luminescence, 90 min; 100% = 57 uM dopamine signal | activation, % (concentration not given with the values) | 0.084% of 360,000 active; in the data active means activation above about 40%; inconclusive means between about 15% and that limit
#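 DiscoveRx PathHunter D2 beta-arrestin cells (2,100/well) attached overnight, then compound-stimulated 90 min at 37 C in HBSS/10 mM HEPES/0.1% Tween-20 buffer; beta-galactosidase complementation read by luminescence after 1 h at ambient temperature. Dopamine 57 uM final (EC100) as control.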
# D2 ag-2: HTS Assay for Allosteric Agonists of the Human D2 Dopamine Receptor: Primary Screen for Agonists. D(2) dopamine receptor (Homo sapiens), P14416. HEK293 T-REx D2 cells, calcium flux agonist mode. activation, % at 2 µM. 0.53% of 340,000 active;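 active means activation over 3 SD above normal in the single-dose calcium agonist read, cut at about 30% in these data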; further: 0% is about no effect
#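 Tetracycline-induced HEK293 T-REx cells with force-coupled D2 receptor, plated overnight at 30 C, loaded with no-wash calcium dye. After a 10 s baseline, compound was pin-added and calcium flux read kinetically for 180 s; calcium rises flagged agonists.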
# * = called active by the depositor; ? = inconclusive; . = no result shown. Compounds with a hit are over-represented: about 2.4% of the library has one in this group of screens.
SMILES,D2 PAM-1,D2 antagonist,D2 PAM-2,D2 ag-1,D2 ag-2
c1ccc2c(C[C@@H]3CNCCN3CCC34CC5CC(CC(C5)C3)C4)cccc2c1,.,.,-56,-3,.
N/C(Cc1ccc(Cl)cc1)=N\OC(=O)c1ccc2ccccc2c1,6,-19,168*,?,0
NC1=C(Cl)C(=O)c2ccccc2C1=O,.,.,51*,10,.
COCCCNCCOc1ccccc1-c1ccccc1,-33,93*,-13,-1,2
Nc1nc(SCC(=O)Nc2ccc(Cl)cc2)[nH]c(=O)c1-c1ccccc1,-22,36*,-29,-2,-1
Cc1ccc(C(C)C)c(OCCN(C)C)c1,6,4,-28,0,0
CCN(CC(=O)Nc1c(F)cccc1F)C(=O)CCNC(=O)c1ccco1,-4,-6,4,-1,0
O=C(Nc1ccc2c(c1)OCO2)c1cc(C2CCCCN2C(=O)c2ccccc2)on1 (stereo unspecified),.,.,-13,-2,.
CCC(CNc1cc(OC)cc2cccnc12)NC1CCCCC1 (stereo unspecified),-18,47*,-19,7,-1
CCOC(=O)c1c(S(=O)(=O)N2CCCC(C(=O)Nc3cccc(CC)c3)C2)c(C)n(CC)c1C (stereo unspecified),17,.,.,.,1
CC1CCCN(S(=O)(=O)c2cccc(C(=O)NCc3ccco3)c2)C1 (stereo unspecified),.,.,-5,3,.
COc1ccc(CNC(=O)C(=O)NCC2OCCN2S(=O)(=O)c2ccc3c(c2)OCCO3)cc1 (stereo unspecified),.,.,-5,-3,.
O=C(CNC(=O)c1ccco1)NCC(=O)OCC(=O)c1ccc(Cl)c([N+](=O)[O-])c1,38*,5,-31,-28,0
COc1ccc2c(c1)C(C)CC(C)(C)N2C(=O)Nc1ccccc1 (stereo unspecified),-3,54*,-2,1,1
CCN1CCN(C(=O)c2ccc(Sc3ccccc3Cl)c([N+](=O)[O-])c2)CC1,-22,1,-26,1,1
Cc1ccc(C(=O)c2cnc3ccccc3c2-c2ccccc2)cc1,31*,-4,-7,-4,2
Cc1ccc(NC(=O)CN(C)C(=O)c2ccc(COc3ccccc3)cc2)cc1,-1,-2,0,-5,-1
COc1cccc(Cn2c(=O)n(CCc3ccccc3)c(=O)c3c2c2cc(OC)ccc2n3C)c1,-3,.,.,.,0
CN(C)C(=O)Nc1ccccc1,0,-5,-3,4,2
CSCCC(NC(=O)c1ccco1)C(=O)N1CCCC(C(F)(F)F)C1 (stereo unspecified),0,31*,-5,-5,-1
O=C(Cn1ncc2c(=O)oc3ccccc3c21)NCCN1CCN(c2ccccc2F)CC1,-25,-17,-6,-2,37*
CCc1ccc(NC(=O)C(=O)NCCN2CCN(C(=O)c3ccc(OC)cc3)CC2)cc1,.,.,-17,-3,.
CC1CC(C)CN(CCCNC(=O)Cn2ncc3c(=O)oc4ccccc4c32)C1 (stereo unspecified),-6,4,-11,-9,1
COc1ccc(Cl)cc1C(=O)Nc1sc2c(c1C(=O)OC(C)C)CCCC2,-2,.,.,.,.
O=C(Nc1cccc(-c2cccc(F)c2)c1)C1CCN(Cc2ccco2)CC1,-24,56*,-31,-1,-1
COCCn1c(=S)[nH]c2cc(C(=O)NCCCN3CCOCC3)ccc2c1=O,12,-6,-5,-1,1
COc1ccc(-n2c(SCC(=O)N3CCOCC3)nc(O)cc2=O)cc1,1,.,10,-1,.
COc1ccc([N+](=O)[O-])cc1NC(=S)NC(NC(=O)C(c1ccccc1)c1ccccc1)C(Cl)(Cl)Cl (stereo unspecified),-19,71*,-23,1,0
Cc1nnc(SC(C)C(=O)Nc2ccc3ccccc3c2)[nH]c1=O (stereo unspecified),.,-8,2,0,-3
O=C1NC(c2ccc(-c3ccccc3[N+](=O)[O-])o2)C(C(=O)c2ccc(F)cc2)C(O)(C(F)(F)F)N1 (stereo unspecified),17,27,58*,?,1
